Source: PubChem
RGS7-Gao – RGS7-Galphao binding modulators, primary screen, biochemical, multiplexed bead flow cytometry | binding response (% of control), % at 10 µM | Guanine nucleotide-binding protein G(o) subunit alpha (Homo sapiens), P09471 | hit rate 0.35% among 220,000 | actives lie on both sides; in the data active = binding response below about 49% or above about 150%; inconclusive = no clear call, values can overlap the other calls; inactive = in between;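 note: fluorescent Galphao held in activated GDP-AlF4 state binding bead-coupled RGS7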
Target sequence (P09471 whole entry, looked up): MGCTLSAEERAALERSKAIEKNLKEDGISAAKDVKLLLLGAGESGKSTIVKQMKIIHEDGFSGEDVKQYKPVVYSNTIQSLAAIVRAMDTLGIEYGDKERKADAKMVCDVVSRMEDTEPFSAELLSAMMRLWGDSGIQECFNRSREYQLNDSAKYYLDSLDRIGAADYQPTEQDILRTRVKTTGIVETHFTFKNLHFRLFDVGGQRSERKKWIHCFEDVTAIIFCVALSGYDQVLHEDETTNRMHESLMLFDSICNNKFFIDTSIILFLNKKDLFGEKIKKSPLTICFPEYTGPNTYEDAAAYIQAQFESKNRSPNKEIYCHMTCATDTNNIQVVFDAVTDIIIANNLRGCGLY
RGS16-Gao – modulators of RGS16 binding to Galphao, primary screen, biochemical, human proteins, multiplexed bead flow cytometry; Regulator of G-protein signaling 16 (Homo sapiens) + Guanine nucleotide-binding protein …; bead-based flow cytometry RGS16-Galphao binding, fluorescence; actives lie on both sides; binding response (% of control), % at 10 µM; hit rate 0.38% among 220,000;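 note: Galphao activated by GDP with aluminum fluoride before binding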
RGS4-Gao reg – modulators of RGS4 binding to Galphao, primary screen, biochemical, multiplexed bead flow cytometry. actives lie on both sides. Guanine nucleotide-binding protein G(o) subunit alpha (Homo sapiens), P09471. hit rate 0.33% among 220,000. binding response (% of control), % at 10 µM; in the data active = binding response below about 49% or above about 150%; inactive = in between;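 note: fluorescent Galphao activated with aluminum fluoride binding bead-coupled RGS4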
Avidin fluor – green autofluorescence of compounds with avidin beads – biophysical, 488/530 nm, flow cytometry, artefact control, profiling panel | compound fluorescence 488/530 nm; stronger effect = higher value | fluorescence (KMESF) at 10 µM | hit rate 0.38% among 220,000 | AID 1775, 2009; in the data active = fluorescence above about 47
RGS8-Gao – RGS8-Galphao binding modulators, primary screen, biochemical, multiplexed bead flow cytometry; Guanine nucleotide-binding protein G(o) subunit alpha (Homo sapiens), P09471; hit rate 0.34% among 220,000; response (percent of control binding), % at 10 µM; actives lie on both sides; AID 1423, 2008; in the data active = response below about 60% or above about 140%; inactive = in between;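 note: Galphao activated as the GDP aluminium fluoride complex binding bead-coupled RGS8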
GSH bead fluor – compound fluorescence on glutathione beads, profiling panel, artefact control, biophysical, 488/530 nm, flow cytometry. fluorescence (KMESF) at 10 µM. GSH beads flow cytometry, compound fluorescence 488/530 nm; stronger effect = higher value. hit rate 0.25% among 190,000. AID 1776, 2009; in the data active = fluorescence above about 89;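 note: glutathione beads carrying GST-tagged Bcl family fusion proteins plus one bare bead set; values are compound well signal with DMSO vehicle wells as background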
RGS-Gao – modulators of RGS–Galpha-o binding, primary screen, biochemical, multiplexed beads, flow cytometry, RGS4/7/8/16/19; hit rate 99% among 1,600; RGS4–Galpha-o binding response, % at 10 µM; shares compounds with RGS16-Gao; multiplexed bead flow cytometry;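 note: fluorescently labeled Galpha-o bound to GDP with aluminium fluoride binding biotinylated RGS beads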
Avidin counter – disruption of biotin probe capture by avidin, counter-screen for RGS protein interaction modulators, biochemical, flow cytometry, bead-based | shares compounds with RGS16-Gao | streptavidin beads, fluorescein-biotin binding | inhibition, % at 10 µM | 1,700 tested, under 10 active | AID 1783, 2009;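 active = inhibition above 50%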;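 note: median green fluorescence of gated singlet beads compared with DMSO control wells; 0% = DMSO wells and 100% = complete loss of bead fluorescence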
RGS8-Gao single – RGS8-Galphao binding modulators, confirmation, biochemical, multiplexed bead flow cytometry, single concentration | binding response (% of control), % at 10 µM | hit rate 3% among 1,700 | shares compounds with RGS16-Gao | bead-based flow cytometry RGS8-Galphao binding, fluorescence; actives lie on both sides; in the data active = binding response below about 72% or above about 130%; inactive = in between;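 note: Galphao activated as GDP AlF4 complex before binding bead RGS8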
RGS7-Gao confirm – RGS7-Galphao binding modulators, confirmation, biochemical, multiplexed bead flow cytometry, single concentration. shares compounds with RGS16-Gao. bead-based flow cytometry RGS7-Galphao binding; actives lie on both sides. response (percent of control binding), % at 10 µM. hit rate 7.8% among 1,700. AID 1837, 2009; in the data active = response below about 75% or above about 130%; inactive = in between;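 note: fluorescent Galphao activated with GDP and aluminum fluoride binding bead-coupled RGS7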
RGS16-Gao single – modulators of RGS16-Galphao protein binding, confirmation, biochemical, single concentration, multiplexed bead flow cytometry. shares compounds with RGS16-Gao. bead-based flow cytometry; actives lie on both sides. response (% of control binding), % at 10 µM. hit rate 4% among 1,700. AID 1838, 2009; in the data active = response below about 74% or above about 130%; inactive = in between;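 note: Galphao activated as the GDP aluminium fluoride complex binding bead-coupled RGS16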
RGS4-Gao single – modulators of RGS4-Galphao protein binding, confirmation, biochemical, single concentration, multiplexed bead flow cytometry; actives lie on both sides; hit rate 4% among 1,700; shares compounds with RGS16-Gao; AID 1840, 2009; binding response (% of control), % at 10 µM; in the data active = binding response below about 74% or above about 130%; inactive = in between
RGS19-Gao single – regulators of RGS19-Galphao binding, confirmation, biochemical, single point, multiplexed bead flow cytometry. shares compounds with RGS16-Gao. bead-based flow cytometry RGS19-Galphao binding; actives lie on both sides. response (percent of control binding), % at 10 µM. hit rate 5% among 1,700; in the data active = response below about 50% or above about 160%; inactive = in between;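 note: 100% = no compound control and 0% = blank background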
Target sequence (P09471 whole entry, looked up): as above
Target sequence (P49795 whole entry, looked up): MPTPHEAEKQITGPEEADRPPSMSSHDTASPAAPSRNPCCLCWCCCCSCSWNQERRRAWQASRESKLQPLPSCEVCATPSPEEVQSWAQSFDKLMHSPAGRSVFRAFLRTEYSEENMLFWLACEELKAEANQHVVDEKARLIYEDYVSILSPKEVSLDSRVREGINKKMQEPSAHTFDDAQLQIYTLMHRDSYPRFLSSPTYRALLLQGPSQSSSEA
Numbers without * were called inactive; [ ] = remark or other dose. Compounds with a hit are over-represented: about 1.2% of the library has one in this group of screens. Unless noted, the rule behind the calls is not given here.

`O=C(NCCCN1CCOCC1)c1ccc2c(c1)N(Cc1ccccc1)CCS2` gave RGS7-Gao inconclusive, RGS16-Gao 97.7, RGS4-Gao reg 102.0, Avidin fluor 5 and RGS8-Gao 99.8.
`O=C(CSc1ncnc2c1oc1ccccc12)Nc1nccs1` gave RGS7-Gao 155.4*[activator], RGS16-Gao 153.7, RGS4-Gao reg 146.4, Avidin fluor 9, RGS8-Gao 132.4, GSH bead fluor 16, RGS-Gao 146.4*, Avidin counter -0.8, RGS8-Gao single 111.8, RGS7-Gao confirm 106.8, RGS16-Gao single 106.5, RGS4-Gao single 101.6 and RGS19-Gao single 93.8.
Screening CCOC(=O)N/N=C\c1ccc(-c2cccc(C(F)(F)F)c2)o1 returned RGS7-Gao 104.3, RGS16-Gao 99.8, RGS4-Gao reg 102.6, Avidin fluor 6, RGS8-Gao 102.8 and GSH bead fluor 12.
`Cn1c([N+](=O)[O-])cnc1N1CCN(c2nncs2)C1=O` gave RGS7-Gao inconclusive, RGS16-Gao 121.1, RGS4-Gao reg 115.7, Avidin fluor 5 and RGS8-Gao 116.3.
O=C(CSc1nnc(-c2ccc(F)cc2)o1)Nc1ccc(S(=O)(=O)N2CCCC2)cc1 was read as RGS7-Gao 100.8, RGS16-Gao 108.1, RGS4-Gao reg 103.0, Avidin fluor 6, RGS8-Gao 102.3 and GSH bead fluor 5.
CCN(CC)CCNC(=O)c1ccccn1 was read as RGS7-Gao 99.2, RGS16-Gao 105.9, RGS4-Gao reg 100.7, Avidin fluor 8, RGS8-Gao 102.6 and GSH bead fluor 12.
CC(C)CC(=O)NC(=S)Nc1ccc(S(=O)(=O)Nc2nccs2)cc1 was read as RGS7-Gao 108.4, RGS16-Gao 125.3, RGS4-Gao reg 108.6, Avidin fluor 15, RGS8-Gao 109.5 and GSH bead fluor 4.
CCc1ccc2c(COC(=O)c3n[nH]c4ccccc34)cc(=O)oc2c1 was read as RGS7-Gao 111.5, RGS16-Gao 268.7, RGS4-Gao reg 120.3, Avidin fluor 17, RGS8-Gao 142.8*[activator], GSH bead fluor 26, RGS-Gao 120.3*, Avidin counter -0.1, RGS8-Gao single 98.8, RGS7-Gao confirm 92.8, RGS16-Gao single 96.8, RGS4-Gao single 97.0 and RGS19-Gao single 84.2.
Screening CCOC(=O)C1CSC(CC(=O)Nc2ccc(OC(F)(F)F)cc2)C(=O)N1 (stereo not given) returned RGS7-Gao inconclusive, RGS16-Gao 103.8, RGS4-Gao reg 101.8, Avidin fluor 5 and RGS8-Gao 103.1.
For COc1ccc(CCNC(=O)COC(=O)c2cc(OC)c(OC)cc2OC)cc1OC the results were RGS7-Gao 172.0*[activator], RGS16-Gao 199.1*[activator], RGS4-Gao reg 172.5*[activator], Avidin fluor 21, RGS8-Gao 173.8*[activator], GSH bead fluor 14, Avidin counter -1.4, RGS8-Gao single 106.5, RGS7-Gao confirm 106.3, RGS16-Gao single 108.4, RGS4-Gao single 105.3 and RGS19-Gao single 138.8.
For CN(c1ccccc1)S(=O)(=O)c1cccc(C(=O)Nc2ccc3c(c2)CCC3)c1 the results were RGS7-Gao 90.9, RGS16-Gao 18.5*, RGS4-Gao reg 101.8, Avidin fluor 8, RGS8-Gao 86.6, GSH bead fluor 12, RGS-Gao 101.8*, Avidin counter -0.8, RGS8-Gao single 101.1, RGS7-Gao confirm 102.8, RGS16-Gao single 102.7, RGS4-Gao single 101.5 and RGS19-Gao single 93.8.
`O=C1S/C(=C/c2ccc(N3CCOCC3)o2)C(=O)N1Cc1ccc(F)cc1` gave RGS7-Gao 102.7, RGS16-Gao 97.9, RGS4-Gao reg 100.4, Avidin fluor 10, RGS8-Gao 86.3 and GSH bead fluor 16.
O=c1/c(=C/c2ccccn2)sc2n1CN(c1ccccc1)CN=2 was read as RGS7-Gao 92.4, RGS16-Gao 51.8, RGS4-Gao reg 88.1, Avidin fluor 3, RGS8-Gao 100.5 and GSH bead fluor 3.
`Cc1ccc(OCC(=O)N/N=C/C=C/c2ccco2)cc1C` gave RGS7-Gao 64.8, RGS16-Gao 3.6*, RGS4-Gao reg 67.3, Avidin fluor 6, RGS8-Gao 59.8*, GSH bead fluor 17, RGS-Gao 67.3*, Avidin counter 0.0, RGS8-Gao single 93.1, RGS7-Gao confirm 94.7, RGS16-Gao single 99.0, RGS4-Gao single 99.3 and RGS19-Gao single 80.1.
